Compound activity deposited in PubChem BioAssay by NMMLSC.
Compounds with a hit are over-represented: about 1.2% of the library has one in this group of screens.
Avidin fluor – compound fluoresces at 488/530 nm on avidin beads. compound fluorescence 488/530 nm, flow cytometry; active compounds read high. fluorescence (KMESF) at 10 µM. 220,000 compounds, 0.38% hits. AID 1775; in the data active means fluorescence above about 47
RGS4-Gao reg – modulates binding of RGS4 to human Galphao; P09471; Multiplexed bead flow cytometry; actives lie on both sides; binding response (% of control), % at 10 µM; 220,000 compounds, 0.33% hits; in the data active means binding response below about 49% or above about 150%; inactive means in between;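 further: fluorescent Galphao activated with aluminum fluoride binding bead-coupled RGS4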
RGS8-Gao – regulators of human RGS8-Galphao interaction. P09471. multiplexed bead flow cytometry, RGS8-Galphao binding; actives lie on both sides. response (percent of control binding), % at 10 µM. 220,000 compounds, 0.34% hits. AID 1423; in the data active means response below about 60% or above about 140%; inactive means in between;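 further: Galphao activated as the GDP aluminium fluoride complex binding bead-coupled RGS8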
RGS16-Gao HTS – regulators of human RGS16-Galphao interaction; O15492+P09471; bead-based flow cytometry RGS16-Galphao binding, fluorescence; actives lie on both sides; 220,000 compounds, 0.38% hits; binding response (% of control), % at 10 µM;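 further: Galphao activated by GDP with aluminum fluoride before binding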
Target sequence (O15492 whole entry, looked up): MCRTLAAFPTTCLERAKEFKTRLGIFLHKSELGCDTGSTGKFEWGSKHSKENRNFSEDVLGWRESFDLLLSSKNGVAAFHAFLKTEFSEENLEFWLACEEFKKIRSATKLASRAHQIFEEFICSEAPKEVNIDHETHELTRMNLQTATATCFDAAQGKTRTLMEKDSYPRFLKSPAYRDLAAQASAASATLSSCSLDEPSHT
Target sequence (P09471 whole entry, looked up): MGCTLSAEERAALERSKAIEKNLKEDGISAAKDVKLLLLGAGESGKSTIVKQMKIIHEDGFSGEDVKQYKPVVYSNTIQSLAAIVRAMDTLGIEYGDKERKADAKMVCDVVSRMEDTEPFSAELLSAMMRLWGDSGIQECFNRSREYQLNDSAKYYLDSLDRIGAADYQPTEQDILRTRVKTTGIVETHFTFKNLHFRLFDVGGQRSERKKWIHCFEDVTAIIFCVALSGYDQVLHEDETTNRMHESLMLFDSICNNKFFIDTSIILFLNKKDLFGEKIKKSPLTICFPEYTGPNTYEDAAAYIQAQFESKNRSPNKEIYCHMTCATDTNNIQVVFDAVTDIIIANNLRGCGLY
RGS7-Gao reg – modulates binding of RGS7 to human Galphao. AID 1439. binding response (% of control), % at 10 µM. Multiplexed bead flow cytometry; actives lie on both sides. 220,000 compounds, 0.35% hits; in the data active means binding response below about 49% or above about 150%; inconclusive means no clear call, values can overlap the other calls; inactive means in between;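 further: fluorescent Galphao held in activated GDP-AlF4 state binding bead-coupled RGS7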
GSH bead fluor – GSH bead compound fluorescence profile. GSH beads flow cytometry, compound fluorescence 488/530 nm; active compounds read high. fluorescence (KMESF) at 10 µM. 190,000 compounds, 0.25% hits. AID 1776; in the data active means fluorescence above about 89;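 further: glutathione beads carrying GST-tagged Bcl family fusion proteins plus one bare bead set; values are compound well signal with DMSO vehicle wells as background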
RGS-Gao – regulators of human RGS4-Galphao interaction; shares compounds with RGS16-Gao HTS; multiplexed bead flow cytometry, RGS–Galpha-o binding; RGS4–Galpha-o binding response, % at 10 µM; 1,600 compounds, 99% hits;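 further: fluorescently labeled Galpha-o bound to GDP with aluminium fluoride binding biotinylated RGS beads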
Biotin-avidin – counter-screen: compounds disrupting biotin binding to avidin beads | shares compounds with RGS16-Gao HTS | streptavidin beads, fluorescein-biotin binding, flow cytometry | inhibition, % at 10 µM | 1,700 tested, under 10 active | AID 1783;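 active means inhibition above 50%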;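 further: median green fluorescence of gated singlet beads compared with DMSO control wells; 0% = DMSO wells and 100% = complete loss of bead fluorescence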
RGS8-Gao single – RGS8-Galphao interaction regulation, single point confirmation. 1,700 compounds, 3% hits. AID 1836. bead-based flow cytometry RGS8-Galphao binding, fluorescence; actives lie on both sides. shares compounds with RGS16-Gao HTS. binding response (% of control), % at 10 µM; in the data active means binding response below about 72% or above about 130%; inactive means in between;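 further: Galphao activated as GDP AlF4 complex before binding bead RGS8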
RGS7-Gao confirm – RGS7-Galphao interaction regulation, single point confirmation. shares compounds with RGS16-Gao HTS. bead-based flow cytometry RGS7-Galphao binding; actives lie on both sides. response (percent of control binding), % at 10 µM. 1,700 compounds, 7.8% hits; in the data active means response below about 75% or above about 130%; inactive means in between;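 further: fluorescent Galphao activated with GDP and aluminum fluoride binding bead-coupled RGS7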
RGS16-Gao single – confirmation of regulators of human RGS16-Galphao interaction. bead-based flow cytometry, RGS16-Galphao binding; actives lie on both sides. response (% of control binding), % at 10 µM. shares compounds with RGS16-Gao HTS. AID 1838. 1,700 compounds, 4% hits; in the data active means response below about 74% or above about 130%; inactive means in between;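 further: Galphao activated as the GDP aluminium fluoride complex binding bead-coupled RGS16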
RGS4-Gao confirm – confirmation of regulators of human RGS4-Galphao interaction. 1,700 compounds, 4% hits. RGS4-Galphao binding, multiplexed bead flow cytometry; actives lie on both sides. shares compounds with RGS16-Gao HTS. binding response (% of control), % at 10 µM; in the data active means binding response below about 74% or above about 130%; inactive means in between
RGS19-Gao conf – confirmation of regulators of human RGS19-Galphao interaction; shares compounds with RGS16-Gao HTS; bead-based flow cytometry RGS19-Galphao binding; actives lie on both sides; response (percent of control binding), % at 10 µM; 1,700 compounds, 5% hits; AID 1841; in the data active means response below about 50% or above about 160%; inactive means in between;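 further: 100% = no compound control and 0% = blank background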
Target sequence (P09471 whole entry, looked up): as above
Target sequence (P49795 whole entry, looked up): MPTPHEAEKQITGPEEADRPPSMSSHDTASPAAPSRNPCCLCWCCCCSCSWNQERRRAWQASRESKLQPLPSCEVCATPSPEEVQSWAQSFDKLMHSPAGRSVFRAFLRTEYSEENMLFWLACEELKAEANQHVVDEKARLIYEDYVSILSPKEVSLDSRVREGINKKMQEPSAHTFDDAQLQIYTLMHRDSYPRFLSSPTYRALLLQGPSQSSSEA
* marks the source's active call; other numbers are inactive results; i = inactive; ? = inconclusive; · = no result shown; [ ] = remark or other dose. Unless noted, how the calls were made is not given here.

SMILES | Avidin fluor | RGS4-Gao reg | RGS8-Gao | RGS16-Gao HTS | RGS7-Gao reg | GSH bead fluor | Biotin-avidin | RGS8-Gao single | RGS7-Gao confirm | RGS16-Gao single | RGS4-Gao confirm | RGS19-Gao conf | others
CCS(=O)(=O)c1ccc(O)c(NC(=O)Nc2cccc3ccccc23)c1 | 7 | 92.9 | 97.0 | 92.2 | ? | · | · | · | · | · | · | ·
CC(=O)NC(C)c1ccc(Cl)c(Cl)c1 (stereo unspecified) | 5 | 138.9 | 156.0*[activator] | i | 132.7 | 32 | · | · | · | · | · | · | RGS-Gao=138.9*
N#C/C(=C/c1ccc(N2CCCCC2)o1)C(=O)Nc1ccc2ccccc2c1 | 111* | 177.1*[activator] | 91.0 | 164.5 | 191.9*[activator] | 82 | 2.0 | 102.7 | 175.2*[activator] | 138.5*[activator] | 148.2*[activator] | 219.6*[activator]
C=CCN1C(=O)C2(NNc3ccccc3O2)c2ccccc21 (stereo unspecified) | 10 | 99.6 | 101.2 | 101.8 | 98.8 | 37 | · | · | · | · | · | ·
Nc1nc(SCC(=O)Nc2ccc([N+](=O)[O-])cc2)n[nH]1 | 11 | 103.4 | 103.7 | 104.9 | 101.2 | 25 | · | · | · | · | · | ·
N=C1C2=C3Sc4ccccc4N3CCCC2=NN1c1cccc(S(=O)(=O)O)c1 | -2 | -11.4* | 8.6* | -6.4* | ? | · | -1.2 | 99.9 | 96.6 | 99.6 | 98.8 | 85.3
NNc1ncnc2scc(-c3ccc(Cl)cc3)c12 | 2 | 137.9 | 148.7*[activator] | 145.7 | 139.9 | 9 | -0.1 | 99.7 | 93.0 | 101.1 | 96.8 | 77.5 | RGS-Gao=137.9*
COc1cc(C(=O)OC(C)CN2CCCC2)cc(OC)c1OC (stereo unspecified) | 6 | 46.6* | 48.6* | 42.4 | 43.8* | 25 | 0.2 | 105.0 | 105.2 | 110.7 | 107.1 | 118.1
CC(C)CN1CCC(CN(C)Cc2nc(-c3cnccn3)no2)CC1 | 5 | 99.8 | 96.2 | 105.3 | 107.0 | 10 | · | · | · | · | · | ·
O=C(Oc1ccc(Br)cc1)c1cncc(Br)c1 | 89* | 170.7*[activator] | 109.9 | 170.0 | 159.0*[activator] | 36 | 0.2 | 103.0 | 111.8 | 105.5 | 105.6 | 102.3
COc1ccc(Nc2nnc(SC(C(=O)Nc3cc(C)ccc3C)c3ccccc3)s2)cc1 (stereo unspecified) | 12 | 101.5 | 103.7 | 101.6 | 104.2 | 16 | · | · | · | · | · | ·
CC(C)c1ccccc1NC(=S)N(C)C | -3 | -47.1* | 10.2* | -25.4* | ? | · | -0.4 | 102.4 | 101.4 | 102.5 | 101.9 | 96.4
Cc1cccc(OCc2nnc(SCc3cc(=O)[nH]c4ccccc34)n2-c2ccccc2)c1 | 6 | 100.9 | 96.9 | 69.0 | 103.0 | 11 | · | · | · | · | · | ·
CC(=O)Nc1nc(C)c(CCCOc2ccc([N+](=O)[O-])cc2)c(=O)[nH]1 | 47* | 152.9*[activator] | 102.9 | 127.8 | ? | · | 1.0 | 103.2 | 107.7 | 106.8 | 104.7 | 94.7
CC1=NCCN1CCNC(=O)Nc1cc(C)cc(C)c1 | 3 | 46.9* | 67.4 | 46.6 | ? | · | -1.1 | 101.3 | 101.1 | 102.2 | 101.7 | 101.2
COc1ccc2[nH]c(=O)c(NC(N)=S)nc2c1 | 16 | 91.6 | 96.3 | 84.4 | 93.0 | 19 | · | · | · | · | · | ·
Cc1ccc(-c2nn3c(C)nnc3c3ccccc23)cc1S(=O)(=O)NC(C)(C)CO | 11 | 102.7 | 103.5 | 109.1 | 103.8 | 10 | · | · | · | · | · | ·
CCOCCCNC(C(=O)Nc1ccc(OC)c(Cl)c1)c1ccccc1 (stereo unspecified) | 10 | 109.3 | 108.0 | 109.5 | ? | 11 | · | · | · | · | · | ·
O=c1c2ccccc2sn1-c1cc(S(=O)(=O)N2CCOCC2)ccc1N1CCOCC1 | 1 | 98.8 | 47.8* | 0.6* | 122.6 | 19 | · | · | · | · | · | · | RGS-Gao=98.8*
O=C(NCc1ccc2c(c1)OCO2)c1ccc(CSCc2ccccc2Cl)o1 | 7 | 54.5 | 74.6 | 8.8 | 48.3* | 12 | 0.7 | 98.3 | 100.9 | 101.4 | 102.6 | 106.3 | RGS-Gao=54.5*
CCN(CC)CCCNC(=O)C1c2cc(OC)c(OC)cc2C(=O)N(C)C1c1cccs1 (stereo unspecified) | 12 | 153.1*[activator] | 153.1*[activator] | 453.6 | 130.2 | 33 | -0.9 | 105.2 | 98.1 | 110.3 | 103.4 | 103.4
CCOC(CCc1c(C)nc(NC(C)=O)[nH]c1=O)OCC | 6 | 102.3 | 98.1 | 103.3 | ? | · | · | · | · | · | · | ·
CC(C)=NOc1nc(N(C)C)nc(N(C)C)n1 | 11 | 107.7 | 130.2 | 207.6*[activator] | 108.2 | 10 | -1.5 | 108.5 | 102.3 | 111.2 | 104.2 | 100.8 | RGS-Gao=107.7*
Cc1ccc(NS(=O)(=O)c2ccc(OCC(=O)NCc3cccnc3)cc2)cc1 | 1 | 89.2 | 69.0 | 23.3* | 88.4 | 13 | 0.9 | 98.2 | 93.9 | 99.7 | 95.6 | 94.6 | RGS-Gao=89.2*
COCCCNC(CC(=O)Nc1ccc(OC)cc1OC)C(=O)O (stereo unspecified) | · | · | · | · | · | 55 | 0.6 | 104.4 | 107.2 | 106.3 | 103.2 | 96.4
SMILES | Avidin fluor | RGS4-Gao reg | RGS8-Gao | RGS16-Gao HTS | RGS7-Gao reg | GSH bead fluor | Biotin-avidin | RGS8-Gao single | RGS7-Gao confirm | RGS16-Gao single | RGS4-Gao confirm | RGS19-Gao conf | others
C=CCN1C(=O)C2(NC(=O)c3ccccc3N2)c2ccccc21 (stereo unspecified) | 164* | 123.1 | 88.5 | 104.1 | 270.1*[activator] | 22 | -0.1 | 101.6 | 99.0 | 98.2 | 101.1 | 102.5 | RGS-Gao=123.1*
N#CC1=C(N)OC2=C(CC/C2=C\c2ccccc2Cl)C1c1ccccc1Cl (stereo unspecified) | 11 | 103.6 | 99.8 | 102.8 | 100.6 | 10 | · | · | · | · | · | ·
O=C(C1CCN(S(=O)(=O)c2cccnc2)CC1)N1CCN(c2cccc(Cl)c2)CC1 | 1 | 35.4* | 26.6* | 62.4 | 10.7* | 25 | -0.9 | 99.2 | 99.2 | 101.0 | 99.1 | 95.1
Cc1cccc(-n2c(SCC(=O)NCc3ccc4c(c3)OCO4)nc3ccccc3c2=O)c1 | 14 | 135.0 | 147.9*[activator] | 554.6 | 131.1 | 12 | -2.2 | 100.5 | 97.3 | 100.3 | 97.9 | 92.2 | RGS-Gao=135.0*
CC(C)CNC(=O)CCCc1ccccc1 | 9 | 99.5 | 100.0 | 100.4 | 95.3 | 8 | · | · | · | · | · | ·
Cc1cc(C)n(C(=O)COc2ccc([N+](=O)[O-])cc2)n1 | 3 | 101.8 | 102.0 | 107.8 | 102.0 | 8 | · | · | · | · | · | ·
